Screening data as filed in PubChem.
The list is not random: actives were taken first. Their share in the collection is about 3.8%.
FH mod: Identification of activators of human fumarate hydratase by quantitative high-throughput screening. FH coupled MDH/diaphorase resazurin fluorescence, 15 min. Potency, µM (series often up to 79.9 µM), hits mostly inhibitors. 0.22% of 54,000 active; also: the screen sought activators but most active calls are inhibition curves; nearly all actives have a fitted effect of over 45% in size
SKOV3 invasion: blocks SKOV3ip1 adhesion and invasion in omental model; AID 1963576; 0.1% of 46,000 active; SKOV3ip1-GFP adhesion/invasion on 3D omental model, fluorescence; Potency, µM (titrated, usually from 45.8 µM), most hits filed as inhibitors; also: nearly all actives have a fitted effect of over 65% in size
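A 3D layer of primary human omental fibroblasts, mesothelial cells, fibronectin and collagen I, grown 48 hr, received SKOV3ip1-GFP cells in serum-free medium plus compounds at 0.36-46 umol/L. After 2 hr RT and 16 hr 37 C, fixed adherent GFP cells were counted; normalized to DMSO and tomatine.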
DRV1 agonist: GPR32 (DRV1) agonism, beta-arrestin recruitment; CHO-K1 GPR32 beta-arrestin PathHunter luminescence, 90 min; zero percent set by DMSO-only wells; activation, % at 76.9 µM; 2.5% of 48,000 active; AID 1346428;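 active = activation of at least 60% and not above a set upper limit, about 1 call in 100 departs from these limits; inconclusive = activation of 40% to 60%, or above that upper limit; inactive = activation under 40%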
Target sequence (O75388 whole entry, looked up): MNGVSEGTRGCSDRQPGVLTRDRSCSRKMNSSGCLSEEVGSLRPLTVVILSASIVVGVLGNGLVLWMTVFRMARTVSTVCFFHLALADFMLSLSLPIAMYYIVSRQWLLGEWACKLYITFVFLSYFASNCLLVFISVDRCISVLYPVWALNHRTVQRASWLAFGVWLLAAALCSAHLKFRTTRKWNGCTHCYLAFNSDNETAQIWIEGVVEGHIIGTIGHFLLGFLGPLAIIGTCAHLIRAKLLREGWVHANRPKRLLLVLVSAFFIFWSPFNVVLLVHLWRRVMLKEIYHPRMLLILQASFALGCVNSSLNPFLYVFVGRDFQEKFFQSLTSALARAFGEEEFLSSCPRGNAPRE
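Cells are plated overnight, treated with compounds in DMSO for 90 minutes at 37 °C, and developed with PathHunter detection reagent for 1 hour before luminescence is read; signal reflects beta-arrestin binding to GPR32 in engineered CHO-K1 cells.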
NTMT1 inhibitor: inhibitors of human N-terminal methyltransferase NTMT1. Q9BV86. NTMT1 MTase-Glo SAH luminescence, purified enzyme. Potency, µM (titrated, usually from 114 µM), actives largely listed as inhibitors. 2.5% of 59,000 active. AID 1645870; also: nearly all actives have a fitted effect of over 65% in size
Target sequence (Q9BV86 whole entry, looked up): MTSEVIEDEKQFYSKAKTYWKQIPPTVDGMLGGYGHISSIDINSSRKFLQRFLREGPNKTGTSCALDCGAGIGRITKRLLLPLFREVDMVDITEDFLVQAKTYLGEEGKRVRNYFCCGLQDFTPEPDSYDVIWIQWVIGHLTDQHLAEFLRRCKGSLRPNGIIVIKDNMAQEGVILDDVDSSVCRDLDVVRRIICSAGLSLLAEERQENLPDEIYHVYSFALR
Large screens that a line does not name were inactive; ! = not active in a repeat. Unless noted, calls follow the shape of the dose curve; as a rule, active = well fitted curve in the direction sought with a large enough effect; inconclusive = small, poorly fitted or top-dose-only effect, or another doubt; inactive = no such curve, though single readings can be large; an effect the other way counts as inactive or inconclusive.

COc1ccc(Cl)cc1NC(=O)CSc1cn(CC(=O)N2CCCC2)c2ccccc12	FH mod inconclusive
Oc1cccc(Nc2nc(-c3ccccc3)nc3ccccc23)c1	FH mod inconclusive, DRV1 agonist 61, NTMT1 inhibitor inconclusive
CCCc1cc(C(=O)N[C@H](Cc2ccc(-c3cccc(OC(F)(F)F)c3)nc2)C(=O)N[C@@H]2CCNC2)sc1C	NTMT1 inhibitor 56µM (no result: FH mod, SKOV3 invasion, DRV1 agonist)
CNCCCOc1cc(F)c(-c2c(Cl)nc3ncnn3c2N[C@@H](C)C(F)(F)F)c(F)c1	NTMT1 inhibitor 28µM (no result: FH mod, SKOV3 invasion, DRV1 agonist)
Cc1cccc(N2CCN(C(=O)CN3C(=O)COc4ccc(S(=O)(=O)N5CCOCC5)cc43)CC2)c1C	none
O=C1c2ccccc2C(=O)N1c1cnc2ccccc2c1	none (no result: FH mod, SKOV3 invasion, DRV1 agonist)
O=C(CSc1nc2ccccc2n1Cc1cccc(F)c1)N1CCN(c2ccc(F)cc2)CC1	none
Cc1cc(NC(=O)Cn2nc(C)n3cccc3c2=O)ccc1Br	none
CCCCN1CC(c2nc3ccccc3n2CCCCOc2cccc(C)c2C)CC1=O (stereo not drawn)	FH mod inconclusive, DRV1 agonist 109
N#Cc1cc(F)cc(-c2nc(-c3ccccn3)no2)c1	none (no result: SKOV3 invasion, DRV1 agonist)
CCOc1ccc(C2CC(=O)n3nc(-c4ccc(C)cc4)nc3S2)cc1OC (stereo not drawn)	DRV1 agonist 74
COc1ccc(OC)c(NC(=O)Cc2c(C(=O)O)[nH]c3ccc(Cl)cc23)c1	none
CCCCCCCCc1ccc(CCC(N)(CO)CO)cc1	NTMT1 inhibitor 45µM! (no result: DRV1 agonist)
C=CC(=O)Nc1cc2c(Nc3ccc(F)c(Cl)c3)ncnc2cc1OCCCN1CCOCC1	NTMT1 inhibitor 11µM!
Cc1cccn2c(=O)cc(CSc3nnc(NC(=O)COc4ccccc4)s3)nc12	NTMT1 inhibitor 40µM
Clc1cccc(-c2noc3ncnc(NC4CCCCC4)c23)c1	DRV1 agonist 91
Cc1ccc(/C=C/c2nc3ccccc3[nH]2)cc1	SKOV3 invasion inconclusive, NTMT1 inhibitor 5µM
CCOc1nc2cccc(C(=O)OCc3oc(=O)oc3C)c2n1Cc1ccc(-c2ccccc2-c2noc(O)n2)cc1	none (no result: SKOV3 invasion, DRV1 agonist)
O=C(O)Cc1cccc(OCCCN(Cc2cccc(C(F)(F)F)c2Cl)CC(c2ccccc2)c2ccccc2)c1	NTMT1 inhibitor 40µM (no result: DRV1 agonist)
CC(=O)/C=C/[C@H]1[C@](C)(O)[C@@H](O)[C@H](OC(C)=O)C2C(C)(C)CCC[C@@]21C (stereo partly drawn)	none (no result: SKOV3 invasion, DRV1 agonist)
COc1ccccc1NC(=O)CC1Sc2ccc(C(F)(F)F)cc2NC1=O (stereo not drawn)	DRV1 agonist 64
O=C1NC(=O)C(=Cc2ccc(-c3ccc(F)cc3)o2)S1	NTMT1 inhibitor 22µM (no result: DRV1 agonist)
COc1cccc(NC(=O)C2CCN(c3nn4cc(-c5ccc(F)cc5)nc4s3)CC2)c1	none
CCOc1ccc2nc3cc(N)ccc3c(N)c2c1	NTMT1 inhibitor 20µM (no result: SKOV3 invasion)
O=C(CN1CCN(Cc2ccccc2Cl)C1=O)NCCc1ccc(Cl)cc1	DRV1 agonist 71
COC(=O)c1ccc(NC(=O)CSc2nc3cc4ccccc4cc3[nH]2)cc1	DRV1 agonist 94
CCOC(=O)C1=C(CS(=O)(=O)c2ccc(F)c(C)c2)NC(=O)NC1c1ccc(F)c(F)c1 (stereo not drawn)	DRV1 agonist inconclusive
COc1ccc(-c2nc3scc(CCNC(=O)c4cccc(Br)c4)n3n2)cc1	DRV1 agonist 71
CCCCNC(=O)[C@@H]1Cc2ccccc2N1C(=O)[C@@H](N)CC	NTMT1 inhibitor inconclusive (no result: SKOV3 invasion, DRV1 agonist)
Cc1ccc(OCC(=O)Nc2ccc3nc(SCc4ccccc4)sc3c2)cc1	none
O=C(COc1ccc(F)cc1)OCc1cc(=O)n2nc(C3CC3)sc2n1	DRV1 agonist 97
CC(C)C1C(=O)Nc2ccc(S(=O)(=O)NCCc3ccc(Cl)cc3)cc21 (stereo not drawn)	DRV1 agonist 87
O=C(c1cnc(N2CCCCC2)c2ccccc12)N1CCN(c2ccccc2F)CC1	FH mod inconclusive
C[C@@H]1O[C@@H](O[C@H]2[C@@H](OC(=O)[C@]34CCC(C)(C)CC3C3=CCC5[C@@]6(C)C[C@H](O)[C@H](O[C@@H]7O[C@H](CO)[C@@H](O)[C@H](O)[C@H]7O[C@@H]7OC[C@@H](O)[C@H](O)[C@H]7O)[C@@](C)(C(=O)O)C6CC[C@@]5(C)[C@]3(C)CC4)OC[C@H](O)[C@@H]2O)[C@H](O)[C@H](O)[C@H]1O[C@@H]1OC[C@@H](O)[C@H](O)[C@H]1O (stereo partly drawn)	none (no result: SKOV3 invasion, DRV1 agonist)
CCC(=O)N1c2ccc(S(=O)(=O)NCc3cccc(OC)c3)cc2CC1C (stereo not drawn)	none
COc1ccccc1CNC(=O)CSc1ncc2c(n1)-c1ccccc1N(Cc1ccc(C)cc1)S2(=O)=O	NTMT1 inhibitor 79µM
COc1cccc(CC(=O)Nc2ccc(-c3nc4ccccc4s3)cc2)c1	DRV1 agonist inconclusive
CCOC(=O)c1ccc(NC(=O)CSc2nc3cc4ccccc4cc3[nH]2)cc1	DRV1 agonist inconclusive, NTMT1 inhibitor inconclusive
NCCc1ccc(O)c(O)c1	FH mod inconclusive, NTMT1 inhibitor 32µM!
CC(=O)c1ccc(N2CCN(C(=O)CS(=O)(=O)c3cccc4nsnc34)CC2)cc1	DRV1 agonist 88
Cc1oc2ccc(O)c(CN3CCCC3)c2c1C(=O)Nc1cccc(Cl)c1C	none (no result: FH mod, NTMT1 inhibitor)
CN1CCN(CCCN2c3ccccc3Sc3ccc(C(F)(F)F)cc32)CC1	FH mod inconclusive, DRV1 agonist 64!, NTMT1 inhibitor inconclusive
Cc1ccc(S(=O)(=O)c2nc(-c3ccco3)oc2SCC(=O)c2ccc(Cl)cc2)cc1	none
Cc1ccccc1NC(=O)CSc1nc2ccc(NC(=O)CCc3ccccc3)cc2s1	none
COc1ccc(S(=O)(=O)c2c(Nc3ccc(F)cc3)sc(C(=O)c3ccc(C)cc3C)c2N)cc1	none
CCc1ccccc1NC(=O)c1ccc(Cn2nc(N3CCN(c4ccccc4)CC3)ccc2=O)o1	DRV1 agonist 63
O=C(c1ccccc1Cl)N1CCC(c2nc3ccccc3s2)CC1	DRV1 agonist 78
COc1cc(CNCCSc2nnnn2C)ccc1OCc1ccccc1C	DRV1 agonist 73, NTMT1 inhibitor inconclusive
Cc1cc(Cl)ccc1NC(=O)Cn1nc(C)c2c(C)n(-c3ccccc3)nc2c1=O	NTMT1 inhibitor 50µM
Clc1ccccc1-c1ccc2ncnc(NCc3ccc4c(c3)OCO4)c2c1	none (no result: FH mod, SKOV3 invasion, DRV1 agonist)
Cc1ccc(C(C)(C)C)c(OCC(=O)NCCc2nc3ccccc3[nH]2)c1	DRV1 agonist 61
CC(=O)c1ccc(NC(=O)C2Cc3ccccc3N2C(=O)c2ccccc2)cc1 (stereo not drawn)	none
Cc1ccc(C(=O)Nc2ccccc2)cc1S(=O)(=O)Nc1ccccc1	DRV1 agonist 95
Cn1cc(S(=O)(=O)c2ccc(Cl)cc2)c(=O)c2cc(F)c(N3CCCCCC3)cc21	none
CCOc1ccccc1N1CC(c2nc3ccccc3n2CCCOc2ccccc2OC)CC1=O (stereo not drawn)	FH mod inconclusive
COc1cccc(CNS(=O)(=O)c2ccc3c(c2)C(C(C)C)C(=O)N3)c1 (stereo not drawn)	DRV1 agonist 76
CCOc1ccc(NC(=O)CSc2oc(-c3ccco3)nc2S(=O)(=O)c2ccc(Cl)cc2)cc1	NTMT1 inhibitor 79µM
Oc1ccc(NCc2ccccc2OCc2ccccc2Cl)cc1	FH mod inconclusive, NTMT1 inhibitor 45µM
